Experimental data taken from article PMC11995724, “Antibiotic target discovery by integrated phenotypic and activity-based profiling of electrophilic fragments” (Cell chemical biology, 2025).
Hit rate of the full screen: of about 3,200 compounds, about 75 (2%) showed an effect of 50% or more. The entries come from a sample that favours strong results as a whole.

tested on: T1, S. aureus MSSA476; set-up: species or system S. aureus MSSA476 (TSB) or V. cholerae SAD30 (LB); 384-well bacterial growth screen at 25 uM, OD600 relative to DMSO control; conditions: relative growth, OD600, TSB; 25 µM; inhibitor
T1 construct: MSSA476

First: C=CC(=O)NC(C)c1cnc(C(F)(F)F)s1 (stereo not shown) [2-A05, N-{1-[2-(trifluoromethyl)-1,3-thiazol-5-yl]ethyl}prop-2-enamide]
Second: C=CC(=O)NCC1(OC)CCC(C)CC1 (stereo not shown) [1-P08, N-[(1-methoxy-4-methylcyclohexyl)methyl]prop-2-enamide]
The “% of control remaining” value of the first is higher: 119.06% for the first, 89.3187% for the second.

Compared with N#CC(=Cc1ccc(Cl)c([N+](=O)[O-])c1)C(=O)N1CCCC1 [9-N05, 3-(4-chloro-3-nitrophenyl)-2-(pyrrolidine-1-carbonyl)prop-2-enenitrile], Cc1cc(C=C(C#N)C(=O)Nc2ccccc2)c(C)n1C1CC1 [8-E14, 2-cyano-3-(1-cyclopropyl-2,5-dimethyl-1H-pyrrol-3-yl)-N-phenylprop-2-enamide] is higher in “% of control remaining” value: 107.566% for the first, 129.793% for the second.

Compared with C=CC(=O)N1CCCCC1c1noc(C2CC2)n1 (stereo not shown) [3-K12, 1-[2-(5-cyclopropyl-1,2,4-oxadiazol-3-yl)piperidin-1-yl]prop-2-en-1-one], CC(=O)NCc1ccc(C2CCCN2C(=O)CCl)o1 (stereo not shown) [5-P13, N-({5-[1-(2-chloroacetyl)pyrrolidin-2-yl]furan-2-yl}methyl)acetamide] is higher in “% of control remaining” value: 93.3391% for the first, 100.182% for the second.

Compared with CCc1ccccc1NC(=O)CN(C)C(=O)C(C)Cl (stereo not shown) [4-P05, 2-chloro-N-{[(2-ethylphenyl)carbamoyl]methyl}-N-methylpropanamide], CC(C)C(=O)Nc1ccc(C(=O)C(C)Cl)cc1 (stereo not shown) [10-E08, N-[4-(2-chloropropanoyl)phenyl]-2-methylpropanamide] is higher in “% of control remaining” value: 90.7099% for the first, 106.875% for the second.

First: CC(Cl)C(=O)Nc1ccc(NC(=O)c2cccs2)cc1 (stereo not shown) [6-G07, N-[4-(2-chloropropanamido)phenyl]thiophene-2-carboxamide]
Second: CC(NC(=O)CCl)C(=O)Nc1ccc(Cl)cc1 (stereo not shown) [5-G11, 2-(2-chloroacetamido)-N-(4-chlorophenyl)propanamide]
The “% of control remaining” value of the first is higher: 112.683% for the first, 83.4244% for the second.

Going from NS(=O)(=O)c1ccc(CNC(=O)CCl)cc1 [4-P12, 2-chloro-N-[(4-sulfamoylphenyl)methyl]acetamide] to CCc1ccc(C(=O)CCl)cc1 [10-F18, 2-chloro-1-(4-ethylphenyl)ethan-1-one], the “% of control remaining” value rises from 97.1891% to 102.188%.

Compared with COc1ccc(N2C(=O)C=CC2=O)c(OC)c1 [10-J15, 1-(2,4-dimethoxyphenyl)-2,5-dihydro-1H-pyrrole-2,5-dione], COc1cc(NC(=O)C(C)Cl)cc(OC)c1 (stereo not shown) [4-I04, 2-chloro-N-(3,5-dimethoxyphenyl)propanamide] is lower in “% of control remaining” value: 121.875% for the first, 105.574% for the second.

Compared with CCOC(=O)c1ccc(NC(=O)CCl)cc1 [4-E17, ethyl 4-(2-chloroacetamido)benzoate], CCC(=O)Nc1ccc(C(=O)CCl)cc1 [10-C03, N-[4-(2-chloroacetyl)phenyl]propanamide] is lower in “% of control remaining” value: 118.152% for the first, 1.5625% for the second.

Compared with CCCc1ccc(C(=O)CCl)cc1 [10-C04, 2-chloro-1-(4-propylphenyl)ethan-1-one], CSc1ccc(C(=O)CCl)cc1 [10-E07, 2-chloro-1-[4-(methylsulfanyl)phenyl]ethan-1-one] is lower in “% of control remaining” value: 134.375% for the first, 2.1875% for the second.

Compared with CCN(CC)C(=O)c1ccc(NC(=O)CCl)cc1 [4-C05, 4-(2-chloroacetamido)-N,N-diethylbenzamide], CC(C)C(=O)Nc1ccc(C(=O)CCl)cc1 [10-D04, N-[4-(2-chloroacetyl)phenyl]-2-methylpropanamide] is lower in “% of control remaining” value: 84.9929% for the first, 4.6875% for the second.

Going from CC(Cl)C(=O)N(Cc1ccc(Cl)cc1)Cc1cnn(C)c1 (stereo not shown) [5-P17, 2-chloro-N-[(4-chlorophenyl)methyl]-N-[(1-methyl-1H-pyrazol-4-yl)methyl]propanamide] to CC(Cl)C(=O)C=C1N(C)c2ccccc2C1(C)C (stereo not shown) [10-J22, 3-chloro-1-(1,3,3-trimethyl-2,3-dihydro-1H-indol-2-ylidene)butan-2-one], the “% of control remaining” value rises from 95.4463% to 134.063%.

Going from C=CC(=O)NCc1ccc(C(=O)N2CCCOC(C)(C)C2)cc1 [3-N06, N-{[4-(2,2-dimethyl-1,4-oxazepane-4-carbonyl)phenyl]methyl}prop-2-enamide] to C=CC(=O)N1CCC(C(=O)Nc2cccc(NC(=O)C(C)C)c2)CC1 [3-F05, N-[3-(2-methylpropanamido)phenyl]-1-(prop-2-enoyl)piperidine-4-carboxamide], the “% of control remaining” value falls from 118.764% to 95.0805%.

For CC(C)NC(=O)C(C#N)=Cc1cccc2ccccc12 [8-P06, 2-cyano-3-(naphthalen-1-yl)-N-(propan-2-yl)prop-2-enamide], the “% of control remaining” value was 127.801%.
